High-throughput results as filed in PubChem.
Only a selection was taken, and hits are over-represented in it overall.
CD11b adhes inh – inhibitors of CD11b/CD18 adhesion to fibrinogen, primary screen, K562 cells, luminescence; Integrin beta-2 (Homo sapiens) + Integrin alpha-M (Homo sapiens), P05107+P11215; ATPlite luminescence; Mn2+ added to activate the integrin; inhibition, % at 10 µM; 0.54% of 93,000 active;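 active means primary inhibition of 50% or more at 10 µM, then 40% or more on retest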
PTK2B oligo ant – antagonists of Pyk2 self-association, primary screen, Q293 cells, FERM NanoBiT luminescence, HTS; hits give low values; z-score (the deposit names both 25 µM and 10 µM); 0.83% of 99,000 active;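 active means Z-score of -3 or lower, scaled per plate to the spread of control and sample wells; inactive means z-score above -3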;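 further: negative z-score means lost luminescence so less FERM oligomerization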
Target sequence (Q14289 whole entry, looked up): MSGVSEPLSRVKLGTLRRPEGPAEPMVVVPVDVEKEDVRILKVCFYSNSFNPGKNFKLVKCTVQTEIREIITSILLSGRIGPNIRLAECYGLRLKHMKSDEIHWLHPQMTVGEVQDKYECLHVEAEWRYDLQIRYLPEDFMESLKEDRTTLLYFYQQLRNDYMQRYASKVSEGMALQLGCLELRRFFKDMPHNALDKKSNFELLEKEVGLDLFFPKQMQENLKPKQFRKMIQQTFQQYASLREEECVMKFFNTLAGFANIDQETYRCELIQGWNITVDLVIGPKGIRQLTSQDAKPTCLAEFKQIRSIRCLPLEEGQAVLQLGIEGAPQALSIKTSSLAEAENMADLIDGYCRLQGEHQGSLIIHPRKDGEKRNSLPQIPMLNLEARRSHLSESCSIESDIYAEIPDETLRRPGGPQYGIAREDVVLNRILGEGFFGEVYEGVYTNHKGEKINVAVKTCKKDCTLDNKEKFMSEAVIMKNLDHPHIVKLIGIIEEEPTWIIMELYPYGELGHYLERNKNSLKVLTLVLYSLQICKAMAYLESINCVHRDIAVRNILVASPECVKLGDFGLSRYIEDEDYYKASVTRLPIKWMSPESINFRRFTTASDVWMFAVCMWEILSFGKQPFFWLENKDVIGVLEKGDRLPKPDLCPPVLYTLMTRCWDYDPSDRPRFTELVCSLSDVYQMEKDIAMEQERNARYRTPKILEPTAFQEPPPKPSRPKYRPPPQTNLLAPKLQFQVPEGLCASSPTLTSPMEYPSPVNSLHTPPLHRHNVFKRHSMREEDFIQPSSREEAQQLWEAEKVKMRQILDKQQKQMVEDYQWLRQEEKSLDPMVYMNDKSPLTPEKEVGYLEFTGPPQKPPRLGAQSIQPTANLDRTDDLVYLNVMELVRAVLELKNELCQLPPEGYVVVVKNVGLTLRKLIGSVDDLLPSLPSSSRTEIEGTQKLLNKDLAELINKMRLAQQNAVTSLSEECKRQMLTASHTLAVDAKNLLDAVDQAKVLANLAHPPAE
FAK blocker – FAK kinase inhibitors, primary screen, biochemical; inhibition, %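 (tested at 7 µM)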; biochemical FAK kinase activity assay; Focal adhesion kinase 1 (Homo sapiens), Q05397; 0.84% of 97,000 active; in the data active means inhibition above about 19%
D1 allo mod – D1 CRE-luciferase signal change, two-sided – cell-based, HEK293 D1, dopamine EC30, D1 allosteric modulator project, primary screen | D(1A) dopamine receptor (Homo sapiens), P21728 | dopamine EC30 potentiation; actives deviate in either direction | B-score at 10 µM | 5.9% of 58,000 active | AID 641, 2007;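 active means luminescence count or its row- and column-corrected plate score outside the 99.7% band of the plate's sample wells, on either side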
Mac1 fbg enh – enhancers of CD11b/CD18 adhesion to fibrinogen, primary screen, K562 cells, luminescence | ATPlite luminescence | activation, % at 10 µM | 0.07% of 93,000 active | AID 1499, 2009;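 active means 10 µM primary screen giving 50% or more activity, confirmed by 40% or more on retest at that dose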
DAT uptake mod – changed hDAT dopamine uptake under cocaine IC80, either direction, primary screen, cocaine antagonist project, cell-based, LLC-PK1 hDAT, [14C]-dopamine uptake, MLSMR | Sodium-dependent dopamine transporter (Homo sapiens), Q01959 | LLC-PK1 hDAT cells, [14C]-dopamine uptake with cocaine IC80; actives deviate in either direction | B-score at 10 µM | 1.3% of 110,000 active | AID 449768, 2010;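 active means Z score or B-score, a plate-position-corrected score, falls beyond the plate's 99.7% confidence bounds, in either direction; inactive means both scores lie inside the 99.7% bounds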
D1 mod confirm – D1 receptor positive allosteric modulators, retest, confirmation, cell-based, HEK293 D1, CRE-luciferase, duplicate. luminescence at 10 µM. shares compounds with D1 allo mod. 88% of 2,200 active. dopamine EC30 potentiation; hits give high values;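 active means luminescence in either of two replicates above the same-plate mean plus 3 SD of the low-dose dopamine control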
D1 ag no DA – D1 receptor agonism without dopamine, confirmation, mechanism study for D1 allosteric modulator project, cell-based, HEK293 D1, CRE-luciferase, secondary assay 1 | shares compounds with D1 allo mod | luminescence, no dopamine; hits give high values | luminescence at 10 µM | 0.8% of 1,900 active; in the data active means luminescence above about 3900
Isoprot counter – alters isoproterenol CRE-luciferase response in HEK293 cells | 63% of 2,200 active | calls only at 10 µM | HEK293 D1 CRE-luciferase, isoproterenol EC30 counter-screen | shares compounds with D1 allo mod;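 active means luminescence in either replicate above plate mean of wells with a partly effective reference agonist dose plus 3 SD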;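 further: isoproterenol raises cAMP through native beta-adrenoceptor Gs so signal bypasses D1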
Large screens that a line does not name were inactive (follow-up assays come after a bar, where shown).

CCn1c(=O)cc(SCC(=O)Nc2ccc3c(c2)OCO3)c2ccccc21	D1 allo mod 5.2 | D1 mod confirm 9432 | D1 ag no DA inactive | Isoprot counter inactive
Cc1ccc(S(=O)(=O)N2CCCC2C(=O)O)s1 (configuration not stated)	none (no result: D1 allo mod)
O=C(c1ccco1)N(Cc1ccc([N+](=O)[O-])cc1)c1ccc(Cl)cc1	none (no result: CD11b adhes inh, D1 allo mod, Mac1 fbg enh)
CCOc1ccc(C(=O)OCn2nnc3ccccc3c2=O)cc1OC	D1 allo mod 15.7 (no result: FAK blocker) | D1 mod confirm 23528 | D1 ag no DA inactive | Isoprot counter active
CCCOc1ccc2ccccc2c1/C=N/n1c(C)nnc1-n1nc(C)cc1C	none (no result: D1 allo mod)
O=C(O)CCSc1nc(C(F)(F)F)cc(=O)n1-c1ccccc1	none (no result: D1 allo mod)
COc1ccccc1/C=N/NC(=O)CC(=O)Nc1ccc(Cl)c(Cl)c1	none (no result: D1 allo mod)
CCc1nc(-c2ccc(OC)c(OC)c2)cc2cc(OC)c(OC)cc12	none (no result: PTK2B oligo ant, FAK blocker, D1 allo mod, DAT uptake mod)
COc1ccc(C(=O)Nn2c(C)ccc2C)cc1OC	D1 allo mod 9.6 | D1 mod confirm 11780 | D1 ag no DA inactive | Isoprot counter active
COc1ccc(-c2ccc(SCC(=O)N3CCCC3)nn2)cc1OC	D1 allo mod 14.3 | D1 mod confirm 25344 | D1 ag no DA inactive | Isoprot counter active
COc1cccc(C(=O)N2CCN(S(C)(=O)=O)CC2)c1	none (no result: D1 allo mod)
COc1cc(CCC(=O)OCn2nnc3ccccc3c2=O)cc(OC)c1OC	none
CC(CNC(=O)C(=O)NC(C)CCc1ccccc1)Cc1ccccc1 (configuration not stated)	none (no result: D1 allo mod)
COC(=O)c1nc(N)sc1-c1ccccc1	D1 allo mod 11 | D1 mod confirm 21800 | D1 ag no DA inactive | Isoprot counter active
CCSc1nc(-c2ccco2)ccc1C#N	D1 allo mod 2.66 | D1 mod confirm 6188 | D1 ag no DA inactive | Isoprot counter inactive
COc1ccc(CN2CCN(S(=O)(=O)c3ccccc3)CC2)c(OC)c1	D1 allo mod 4.4 | D1 mod confirm 6876 | D1 ag no DA inactive | Isoprot counter inactive
Cc1ccc(NC(=O)COC(=O)c2cccc3c2C(=O)c2ccccc2C3=O)c(C)c1	none (no result: PTK2B oligo ant, FAK blocker, D1 allo mod, DAT uptake mod)
COCCCNS(=O)(=O)c1ccc2c(c1)OCCO2	none (no result: FAK blocker)
COc1ccc(-c2ccc(SCC(=O)N3CCOCC3)nn2)cc1OC	D1 allo mod 12.4 | D1 mod confirm 27680 | D1 ag no DA inactive | Isoprot counter active
COc1ccc(CNC(=O)c2c(O)c3cccc4c3n(c2=O)CCC4)cc1	none
O=C(CCn1ccc2ccccc21)Nc1ccc(N2CCOCC2)cc1	none
CCOc1ccc(C(=O)OCc2nnc(-c3cccs3)o2)cc1OC	D1 allo mod 15.1 | D1 mod confirm 16352 | D1 ag no DA inactive | Isoprot counter active
COc1cc(OC)nc(Oc2ccccc2C(=O)Oc2ccc(F)cc2Cl)n1	none (no result: CD11b adhes inh, D1 allo mod, Mac1 fbg enh)
CC(NC(=O)C1CCC(=O)N1Cc1ccc(F)cc1)c1ccc2c(c1)OCCO2 (configuration not stated)	D1 allo mod 2.1 (no result: PTK2B oligo ant) | D1 mod confirm inactive | D1 ag no DA inactive | Isoprot counter inactive
CCC(CC)C1=NN2C(=N)/C(=C\c3cc(C)n(-c4cccc(C)c4)c3C)C(=O)N=C2S1	none (no result: CD11b adhes inh, FAK blocker, D1 allo mod, Mac1 fbg enh, DAT uptake mod)
OC1CCCN(c2c3c(nc4cc(-c5cccc(Cl)c5)nn24)CCC3)C1 (configuration not stated)	PTK2B oligo ant -3.24, D1 allo mod 3.35 (no result: CD11b adhes inh, Mac1 fbg enh) | D1 mod confirm 16460 | D1 ag no DA inactive | Isoprot counter active
O=C1N=C(c2ccccc2)C(c2ccccc2)N1 (configuration not stated)	D1 allo mod 8.76 | D1 mod confirm 22264 | D1 ag no DA 20356 | Isoprot counter active
Cc1noc(C)c1CSc1nnc2n(-c3ccccc3)c(=O)c3ccccc3n12	none (no result: CD11b adhes inh, PTK2B oligo ant, FAK blocker, Mac1 fbg enh, DAT uptake mod)
Nc1nonc1-n1nnc(C(=O)c2ccccc2)c1-c1ccccc1	D1 allo mod 4.29 | D1 mod confirm 9084 | D1 ag no DA inactive | Isoprot counter inactive
c1ccc2c(c1)ccc1nnc(-c3ccc4c(c3)OCO4)n12	D1 allo mod 21.9 | D1 mod confirm 24948 | D1 ag no DA inactive | Isoprot counter active
CCCCCc1c(C)nc(N2CCOCC2)[nH]c1=O	none
Cc1cccc(-c2c3c(=O)n(C)c(=O)n(C)c3cn2-c2ccccc2O)c1	D1 allo mod 5.8 | D1 mod confirm 9336 | D1 ag no DA inactive | Isoprot counter inactive
CCCCOc1cc(C)nc(NCc2ccccc2)n1	D1 allo mod 9.95 | D1 mod confirm 5728 | D1 ag no DA inactive | Isoprot counter inactive
COc1ccc(OC)c2sc(NC(=O)c3ccc(Cl)s3)nc12	none (no result: PTK2B oligo ant)
Cc1cccc(-c2cc3nc4c(c(N5CCOCC5)n3n2)CCCC4)c1	none
COc1c(S(=O)(=O)N2CCCC2)ccc(Cl)c1Cl	D1 allo mod 5.41 | D1 mod confirm 10616 | D1 ag no DA inactive | Isoprot counter active
CC(C)OC(=O)/C(C#N)=C/c1c[nH]c2ccccc12	none (no result: PTK2B oligo ant, FAK blocker, D1 allo mod, DAT uptake mod)
O=C1C2C3c4ccccc4C(c4ccccc43)C2C(=O)N1Cc1cccnc1 (configuration not stated)	none (no result: D1 allo mod)
N#Cc1nc(N2CCCCC2)nc(N2CCOCC2)n1	D1 allo mod 7.48 | D1 mod confirm 9460 | Isoprot counter active
O=C1N[C@H](C(=O)O)CS1	none (no result: CD11b adhes inh, PTK2B oligo ant, FAK blocker, D1 allo mod, Mac1 fbg enh)
CCOC(=O)N1CCN(C(=O)CCCn2c(=O)[nH]c3ccccc3c2=O)CC1	none
